Compound activity deposited in PubChem by National Center for Advancing Translational Sciences (NCATS).
An excerpt weighted towards active compounds, which were near 21% of everything screened.
Shiga toxin inh: blocks Shiga toxin action in Vero cells; Vero cells, Shiga toxin protein synthesis inhibition reporter; inhibition, % at 38.7 µM; hit rate 9.2% among 290,000; in the data active = inhibition mostly above about 28%, no sharp cut-off; inactive = mostly below about 43%
Cycloheximide cs: counter-screen for Shiga toxin inhibitors: cycloheximide protein synthesis inhibition; cell reporter, cycloheximide protein synthesis inhibition counterscreen; AID 2314; max response, %; hit rate 12% among 300,000; in the data active = max response mostly above about 13%, no sharp cut-off; inactive = mostly below about 14%; note: read at 38.3 µM for the half of the compounds with a filed dose
Pf growth 96h: inhibits malaria parasite growth, 96 h; P. falciparum luciferase reporter growth, 96 h; Potency, µM (top dose mostly 28.7 µM), actives largely listed as inhibitors; hit rate 6.9% among 320,000; AID 504834
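Infected RBCs, 2% Hct / 0.05% parasitemia final; luciferase-reporter P. falciparum; cpd 96 h, 37 C, 5% CO2; luciferase detection reagent; luminescence.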
Pf growth 48h: inhibits P. falciparum growth in the first generation, 48 h. P. falciparum luciferase growth in erythrocytes, 48 h. hit rate 5.9% among 310,000. Potency, µM (doses to about 28.7 µM), usual class: inhibitors
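Cell-based growth assay: transgenic P. falciparum expressing firefly luciferase, cultured in red cells within RPMI 1640 containing 0.5% w/v Albumax, 24 mM bicarbonate and gentamycin. A drop in luciferase activity indicates inhibition.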
Each line names hits and unclear results; the compound was inactive in the other large screens. Unless noted, calls come from the whole dose curve; as a rule, active = well fitted inhibition curve with a large enough effect; inconclusive = small, poorly fitted or top-dose-only effect, or another doubt; inactive = no such curve, though single readings can be large or run the other way.

CN(CC(=O)Nc1ncn[nH]1)S(=O)(=O)c1ccc(Br)cc1	none
N/C(CSc1ccccn1)=N\OCc1c(Cl)cccc1Cl	Shiga toxin inh 45
O=C(Nc1ccc(OC(F)F)c(Cl)c1)Nc1ccc2c(c1)OCO2	Pf growth 48h inconclusive (no result: Pf growth 96h)
CCOC(=O)N1CCC(N(CCN(C)C)C(=S)Nc2cccc(OC)c2)CC1	Pf growth 96h 7.4µM
O=C(/C=C/c1ccccc1)N1CCC[C@H]1CO	none
CCOc1ccccc1N1Cc2cc(C)c(C)cc2C1	Pf growth 96h inconclusive, Pf growth 48h 13.1µM
N#Cc1ccc(C[C@@H](NS(=O)(=O)c2ccc(C(=O)O)cc2)C(=O)O)cc1	Pf growth 48h inconclusive
CCOC(=O)N1CCN(C(=O)c2ccc3c(c2)NC(=O)/C(=C/c2ccccc2)S3)CC1	Pf growth 96h 15µM
CCOc1ccc(-c2c(=O)n(OCc3ccc([N+](=O)[O-])cc3)c3ccccc3[n+]2[O-])cc1	Pf growth 96h 12µM
CCCCCc1ccc(-c2cn(CCCOCc3ccccc3)nn2)cc1	none
COc1ccc(-c2cn3cccnc3n2)cc1NC(=O)c1cccs1	Pf growth 96h 11.7µM
Cc1cc(=O)oc2cc(NC(=O)[C@H](CCCCN)NC(=O)[C@H](CC3CCCCC3)NC(=O)OCC3c4ccccc4-c4ccccc43)ccc12	none (no result: Pf growth 96h, Pf growth 48h)
CC(C)OC(=O)CSc1nc2ncccc2[nH]1	none
C[C@H](c1ccccc1)n1nnc(COCc2ccccc2)c1C#CCOCc1ccccc1	Pf growth 96h inconclusive, Pf growth 48h inconclusive
C/C(=N\OC(=O)c1cccc(Cl)c1)c1sc(C)nc1C	none (no result: Pf growth 48h)
Cc1ccc(C2=NN(S(C)(=O)=O)C(c3ccc4c(c3)OCO4)C2)cc1 (stereo not given)	Shiga toxin inh active, Cycloheximide cs 76
COc1cccc2c(=O)n(CC(=O)NC3CCCC3)ccc12	Cycloheximide cs 24.1
Cc1c(/C=N\NC(=O)c2ccc([N+](=O)[O-])cc2)cnn1C	none
O=C(/C=C/c1ccccc1)c1ccc2c(c1)OCCCCO2	Shiga toxin inh 41, Cycloheximide cs 43
CC(C)[C@H](NC(=O)N1c2ccccc2NC(=O)[C@@H]1C(C)C)C(=O)N1CCC(C(=O)O)CC1	Cycloheximide cs 8.9
Cc1cccc(NC(=O)c2cccc(OC(=S)N3CCOCC3)c2)c1C	Pf growth 96h 1.9µM
CNc1nc(C)c(C(=O)OCC(=O)OC)s1	none
Cc1n(Cc2ccccc2)c2ccccc2[n+]1Cc1ccccc1	Pf growth 48h 1.3µM (no result: Shiga toxin inh)
O=C(COC(=O)C1CCCCC1)Nc1ccccc1OC(F)F	none
COc1ccc(-c2nnc3n2N=C(c2ccccc2OC)CS3)cc1OC	none (no result: Pf growth 96h, Pf growth 48h)
Cc1ccc(C(=O)Nc2ccccc2OC(F)F)cc1	Shiga toxin inh 44.8, Cycloheximide cs 37.1 (no result: Pf growth 48h)
CCOC(=O)CSc1nc2ccccc2c(=O)n1CCC(=O)NCCc1ccc(OC)c(OC)c1	Pf growth 96h inconclusive (no result: Pf growth 48h)
CCn1cc(C(=O)NCCCN(C)C)c(=O)c2cc(F)c(N3CCN(C)CC3)cc21	Pf growth 48h inconclusive
CNC(=O)COc1coc(CN2CCN(c3ccc(OC)cc3)CC2)cc1=O	none
Cc1ccccc1N=CC1=C(O)c2ccccc2C1=O	Cycloheximide cs 35
Cc1ccc2cc(C)c3nnc(SCc4ccc(C(=O)O)cc4)n3c2c1C	Pf growth 48h inconclusive
Cc1ccc(-c2nc(N)n(S(C)(=O)=O)n2)cc1	Cycloheximide cs 30.1
CO[C@]1(NC(=O)CSCC#N)C(=O)N2C(C(=O)O)=C(CSc3nnnn3C)CS[C@H]21	none (no result: Shiga toxin inh, Cycloheximide cs)
COc1ccnc(-n2cccc2C#N)c1C#N	none
Cc1ccsc1/C=N/NC(=O)c1cccnc1	Cycloheximide cs 9.9
Cc1cc(N2CCN(c3ccc(C(F)(F)F)cc3[N+](=O)[O-])CC2)c2ccccc2n1	Pf growth 96h 7.4µM, Pf growth 48h 13µM
C=CCN=C1NN=C(c2cc(C)n(CC=C)c2C)CS1	Cycloheximide cs 28
Cc1cccc(N=Nc2ccc(O)c3ncccc23)c1	Shiga toxin inh active, Cycloheximide cs 46, Pf growth 96h inconclusive, Pf growth 48h 1.9µM
Cc1ccn(CC(=O)NC2CC(C)(C)Cc3c2cnn3-c2ccc(F)cc2)n1 (stereo not given)	none
NC(=O)C1CCCN1S(=O)(=O)c1ccc2ccccc2c1 (stereo not given)	Pf growth 96h inconclusive
C=CCn1c(SCC(=O)NCc2ccc3c(c2)OCO3)nc2scc(-c3ccc(F)cc3)c2c1=O	none (no result: Pf growth 48h)
CCOC(=O)C1=C(C)C2C3C(=O)N(c4cc(C)ccc4C)C(=O)C3C1(C)C1C(=O)N(c3cc(C)ccc3C)C(=O)C21 (stereo not given)	Pf growth 96h inconclusive, Pf growth 48h 13µM
O=C(Nc1cccc(N2C(=O)C3CCCCC3C2=O)c1)c1ccccc1 (stereo not given)	Pf growth 96h inconclusive
COc1ccc(C(=O)Nc2cc(C)on2)cc1	Cycloheximide cs 27
CSc1ccc(C2c3[nH]c4ccccc4c3CCN2C(=O)c2ccnn2C)cc1 (stereo not given)	Shiga toxin inh 72, Cycloheximide cs 35, Pf growth 96h inconclusive, Pf growth 48h inconclusive
COc1cc2c(cc1OC)CN(CC(=O)Nc1ccc(S(=O)(=O)N(C)C)cc1)CC2	Pf growth 96h inconclusive
COc1ccc(CC(=O)OCC(=O)N2CCc3ccccc32)cc1OC	none (no result: Shiga toxin inh, Cycloheximide cs)
COc1ccccc1CCNC(=O)CSc1nc(-c2ccco2)cc(C(F)(F)F)n1	Pf growth 96h inconclusive (no result: Pf growth 48h)
COCCn1c(C)cc(C(=O)CSc2nncn2-c2ccccc2)c1C	none
COc1cccc(-c2cc(C(F)(F)F)n3nc(C(=O)N4CCC5(CC4)OCCO5)cc3n2)c1	Pf growth 48h inconclusive
COc1cccc(NC(=O)CN(C)C(=O)c2cccc(S(=O)(=O)Nc3ccccc3OC)c2)c1	Pf growth 96h inconclusive, Pf growth 48h 13µM (no result: Shiga toxin inh, Cycloheximide cs)
NCCCCCCNc1nc2c(N)ncnc2n1[C@@H]1O[C@@H]2COP(=O)(O)O[C@H]2[C@H]1O	none (no result: Pf growth 96h, Pf growth 48h)
COc1ccc2c(c1)-c1nc(NC(=O)c3cccs3)sc1CC2	Shiga toxin inh 75.5, Cycloheximide cs 24.3, Pf growth 48h inconclusive
O=C(NCCS(=O)(=O)NC1CCCCC1)c1ccc2c(c1)OCO2	none (no result: Shiga toxin inh, Cycloheximide cs)
O=C(O)c1cccc(NC(=O)c2cn(-c3ccccc3)nc2-c2cc3ccccc3o2)c1	none
COCC(=O)N(C)c1nnc(-c2cnc(C)cn2)s1	Cycloheximide cs 24
Cc1ccc(Nc2nc(CSc3nnc(-c4ccccc4C)n3C)cs2)cc1	Shiga toxin inh 80, Cycloheximide cs 45
O=C(NCC1CCCO1)c1cc2c([nH]c3ccccc32)c(-c2cccc(Br)c2)n1 (stereo not given)	Pf growth 96h 3.7µM, Pf growth 48h inconclusive
CCOc1cccc(/C(O)=C2/C(=O)C(=O)N(Cc3cccnc3)C2c2ccco2)c1 (stereo not given)	Cycloheximide cs 22, Pf growth 96h inconclusive
COc1ccc(OCC(=O)Nc2cc(NC(=O)c3ccco3)ccc2OC)cc1	Pf growth 96h 8.3µM, Pf growth 48h inconclusive
COc1ccc(OCCn2cnc3ccccc32)cc1	Shiga toxin inh 33, Cycloheximide cs 9.5, Pf growth 96h inconclusive
COc1cc(/C=N/N=C2/C(=O)Nc3ccccc32)cc(OC)c1O	none
